Test results from the supplement of paper PMC4466140.

How the values were obtained:
Test in all cases: SPOT peptide array binding signal intensity (averaged, normalized) (arbitrary units (background-subtracted, floor 0; scale differs between SH3 domains)); higher = stronger binding of the SH3 domain to the peptide
[1] = molecular target: CaNbp2
Procedure, shortened: (§1)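 Four yeast species supplied the SH3 domains, which were expressed as GST fusions in E. coli BL21(DE3) and purified on glutathione Sepharose. Incubation with cellulose membranes carrying synthetic 15-mer peptides, cysteines exchanged for serines, ran overnight at 4°C at 10 μg/ml in TBS-based blocking buffer. Binding signal is reported as normalized, background-subtracted spot intensity averaged over replicates, in arbitrary units not shared between domains.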

[2] = molecular target: CaRvs167
Procedure, shortened: as §1

[3] = molecular target: CaRvs167-3
Procedure, shortened: as §1

[4] = molecular target: CaSho1
Procedure, shortened: as §1

[5] = molecular target: CaSla1-D1-D2
Procedure, shortened: as §1

[6] = molecular target: CaSla1-D3
Procedure, shortened: as §1

[7] = molecular target: ScAbp1
Procedure, shortened: as §1

[8] = molecular target: ScBbc1
Procedure, shortened: as §1

[9] = molecular target: ScBem1-D1
Procedure, shortened: as §1

[10] = molecular target: ScBzz1-D1
Procedure, shortened: as §1

[11] = molecular target: ScBzz1-D2
Procedure, shortened: as §1

[12] = molecular target: ScCyk3
Procedure, shortened: as §1

[13] = molecular target: ScFus1
Procedure, shortened: as §1

[14] = molecular target: ScHof1
Procedure, shortened: as §1

[15] = molecular target: ScHse1
Procedure, shortened: as §1

[16] = molecular target: ScLsb1
Procedure, shortened: as §1

[17] = molecular target: ScLsb2
Procedure, shortened: as §1

[18] = molecular target: ScLsb3
Procedure, shortened: as §1

[19] = molecular target: ScLsb4
Procedure, shortened: as §1

[20] = molecular target: ScMyo3
Procedure, shortened: as §1

[21] = molecular target: ScMyo5
Procedure, shortened: as §1

[22] = molecular target: ScNbp2
Procedure, shortened: as §1

[23] = molecular target: ScPex13
Procedure, shortened: as §1

[24] = molecular target: ScRvs167
Procedure, shortened: as §1

[25] = molecular target: ScSho1
Procedure, shortened: as §1

[26] = molecular target: ScSla1-D1-D2
Procedure, shortened: as §1

[27] = molecular target: ScSla1-D3
Procedure, shortened: as §1

[28] = molecular target: SpAbp1-D1
Procedure, shortened: as §1

[29] = molecular target: SpBbc1
Procedure, shortened: as §1

[30] = molecular target: SpBzz1-D1
Procedure, shortened: as §1

[31] = molecular target: SpBzz1-D2
Procedure, shortened: as §1

[32] = molecular target: SpCyk3
Procedure, shortened: as §1

[33] = molecular target: SpHof1
Procedure, shortened: as §1

[34] = molecular target: SpHof1-2
Procedure, shortened: as §1

[35] = molecular target: SpHof1-3
Procedure, shortened: as §1

[36] = molecular target: SpHse1
Procedure, shortened: as §1

[37] = molecular target: SpLsb1
Procedure, shortened: as §1

[38] = molecular target: SpLsb4
Procedure, shortened: as §1

[39] = molecular target: SpMyo1
Procedure, shortened: as §1

[40] = molecular target: SpNbp2
Procedure, shortened: as §1

[41] = molecular target: SpPex13
Procedure, shortened: as §1

[42] = molecular target: SpRvs167
Procedure, shortened: as §1

[43] = molecular target: SpSla1-D1-D2
Procedure, shortened: as §1

[44] = molecular target: SpSla1-D3
Procedure, shortened: as §1

[45] = molecular target: AgAbp1
Procedure, shortened: as §1

[46] = molecular target: AgBbc1
Procedure, shortened: as §1

[47] = molecular target: AgBem1-D1
Procedure, shortened: as §1

[48] = molecular target: AgBzz1-D1
Procedure, shortened: as §1

[49] = molecular target: AgBzz1-D2
Procedure, shortened: as §1

[50] = molecular target: AgCyk3
Procedure, shortened: as §1

[51] = molecular target: AgFus1
Procedure, shortened: as §1

[52] = molecular target: AgHof1
Procedure, shortened: as §1

[53] = molecular target: AgHse1
Procedure, shortened: as §1

[54] = molecular target: AgLsb1
Procedure, shortened: as §1

[55] = molecular target: AgLsb4
Procedure, shortened: as §1

[56] = molecular target: AgMyo5
Procedure, shortened: as §1

[57] = molecular target: AgNbp2
Procedure, shortened: as §1

[58] = molecular target: AgRvs167
Procedure, shortened: as §1

[59] = molecular target: AgSho1
Procedure, shortened: as §1

[60] = molecular target: AgSla1-D1-D2
Procedure, shortened: as §1

[61] = molecular target: AgSla1-D3
Procedure, shortened: as §1

[62] = molecular target: CaAbp1-D1
Procedure, shortened: as §1

[63] = molecular target: CaAbp1-D2
Procedure, shortened: as §1

[64] = molecular target: CaBbc1
Procedure, shortened: as §1

[65] = molecular target: CaBem1-D1
Procedure, shortened: as §1

[66] = molecular target: CaBzz1-D1
Procedure, shortened: as §1

[67] = molecular target: CaBzz1-D2
Procedure, shortened: as §1

[68] = molecular target: CaCyk3
Procedure, shortened: as §1

[69] = molecular target: CaFus1
Procedure, shortened: as §1

[70] = molecular target: CaHof1
Procedure, shortened: as §1

[71] = molecular target: CaHse1
Procedure, shortened: as §1

[72] = molecular target: CaLsb1
Procedure, shortened: as §1

[73] = molecular target: CaLsb4
Procedure, shortened: as §1

[74] = molecular target: CaMyo5
Procedure, shortened: as §1

## RRGPAPPPPPRASRP
[1]
  SPOT peptide array binding signal intensity: 209
[2]
  SPOT peptide array binding signal intensity: 805
[3]
  SPOT peptide array binding signal intensity: 11
[4]
  SPOT peptide array binding signal intensity: 18.5
[5]
  SPOT peptide array binding signal intensity: 2130
[6]
  SPOT peptide array binding signal intensity: 143
[7]
  SPOT peptide array binding signal intensity: 272
[8]
  SPOT peptide array binding signal intensity: 150
[9]
  SPOT peptide array binding signal intensity: 6
[10]
  SPOT peptide array binding signal intensity: 457
[11]
  SPOT peptide array binding signal intensity: 68.5
[12]
  SPOT peptide array binding signal intensity: 16
[13]
  SPOT peptide array binding signal intensity: 12.5
[14]
  SPOT peptide array binding signal intensity: 12.2
[15]
  SPOT peptide array binding signal intensity: 28.5
[16]
  SPOT peptide array binding signal intensity: 132
[17]
  SPOT peptide array binding signal intensity: 54
[18]
  SPOT peptide array binding signal intensity: 1380
[19]
  SPOT peptide array binding signal intensity: 892
[20]
  SPOT peptide array binding signal intensity: 160
[21]
  SPOT peptide array binding signal intensity: 279
[22]
  SPOT peptide array binding signal intensity: 158
[23]
  SPOT peptide array binding signal intensity: 1150
[24]
  SPOT peptide array binding signal intensity: 2010
[25]
  SPOT peptide array binding signal intensity: 668
[26]
  SPOT peptide array binding signal intensity: 4710
[27]
  SPOT peptide array binding signal intensity: 8.25
[28]
  SPOT peptide array binding signal intensity: 726
[29]
  SPOT peptide array binding signal intensity: 24
[30]
  SPOT peptide array binding signal intensity: 1820
[31]
  SPOT peptide array binding signal intensity: 340
[32]
  SPOT peptide array binding signal intensity: 13
[33]
  SPOT peptide array binding signal intensity: 52
[34]
  SPOT peptide array binding signal intensity: 27.8
[35]
  SPOT peptide array binding signal intensity: 420
[36]
  SPOT peptide array binding signal intensity: 37.8
[37]
  SPOT peptide array binding signal intensity: 107
[38]
  SPOT peptide array binding signal intensity: 1730
[39]
  SPOT peptide array binding signal intensity: 391
[40]
  SPOT peptide array binding signal intensity: 15.5
[41]
  SPOT peptide array binding signal intensity: 2
[42]
  SPOT peptide array binding signal intensity: 2270
[43]
  SPOT peptide array binding signal intensity: 571
[44]
  SPOT peptide array binding signal intensity: ≤ 0

## IVNKPLPPLPVAGSS
[45]
  SPOT peptide array binding signal intensity: 177
[46]
  SPOT peptide array binding signal intensity: ≤ 0
[47]
  SPOT peptide array binding signal intensity: 5.5
[48]
  SPOT peptide array binding signal intensity: 30
[49]
  SPOT peptide array binding signal intensity: 17.5
[50]
  SPOT peptide array binding signal intensity: ≤ 0
[51]
  SPOT peptide array binding signal intensity: 1.5
[52]
  SPOT peptide array binding signal intensity: 748
[53]
  SPOT peptide array binding signal intensity: 17.5
[54]
  SPOT peptide array binding signal intensity: ≤ 0
[55]
  SPOT peptide array binding signal intensity: 7.5
[56]
  SPOT peptide array binding signal intensity: ≤ 0
[57]
  SPOT peptide array binding signal intensity: ≤ 0
[58]
  SPOT peptide array binding signal intensity: 2.33
[59]
  SPOT peptide array binding signal intensity: 6850
[60]
  SPOT peptide array binding signal intensity: 1
[61]
  SPOT peptide array binding signal intensity: ≤ 0
[62]
  SPOT peptide array binding signal intensity: 21.5
[63]
  SPOT peptide array binding signal intensity: 48
[64]
  SPOT peptide array binding signal intensity: ≤ 0
[65]
  SPOT peptide array binding signal intensity: ≤ 0
[66]
  SPOT peptide array binding signal intensity: 459
[67]
  SPOT peptide array binding signal intensity: ≤ 0
[68]
  SPOT peptide array binding signal intensity: 0.5
[69]
  SPOT peptide array binding signal intensity: 232
[70]
  SPOT peptide array binding signal intensity: 55.2
[71]
  SPOT peptide array binding signal intensity: 1300
[72]
  SPOT peptide array binding signal intensity: ≤ 0
[73]
  SPOT peptide array binding signal intensity: ≤ 0
[74]
  SPOT peptide array binding signal intensity: ≤ 0
[1]
  SPOT peptide array binding signal intensity: ≤ 0
[2]
  SPOT peptide array binding signal intensity: 1.17
[3]
  SPOT peptide array binding signal intensity: ≤ 0
[4]
  SPOT peptide array binding signal intensity: 6570
[5]
  SPOT peptide array binding signal intensity: 338
[6]
  SPOT peptide array binding signal intensity: 0.5
[7]
  SPOT peptide array binding signal intensity: 378
[8]
  SPOT peptide array binding signal intensity: 0.25
[9]
  SPOT peptide array binding signal intensity: ≤ 0
[10]
  SPOT peptide array binding signal intensity: ≤ 0
[11]
  SPOT peptide array binding signal intensity: ≤ 0
[12]
  SPOT peptide array binding signal intensity: ≤ 0
[13]
  SPOT peptide array binding signal intensity: 10
[14]
  SPOT peptide array binding signal intensity: 1300
[15]
  SPOT peptide array binding signal intensity: 32
[16]
  SPOT peptide array binding signal intensity: ≤ 0
[17]
  SPOT peptide array binding signal intensity: ≤ 0
[18]
  SPOT peptide array binding signal intensity: 154
[19]
  SPOT peptide array binding signal intensity: ≤ 0
[20]
  SPOT peptide array binding signal intensity: ≤ 0
[21]
  SPOT peptide array binding signal intensity: ≤ 0
[22]
  SPOT peptide array binding signal intensity: ≤ 0
[23]
  SPOT peptide array binding signal intensity: 2500
[24]
  SPOT peptide array binding signal intensity: 97.8
[25]
  SPOT peptide array binding signal intensity: 7450
[26]
  SPOT peptide array binding signal intensity: 288
[27]
  SPOT peptide array binding signal intensity: 1.5
[28]
  SPOT peptide array binding signal intensity: 1580
[29]
  SPOT peptide array binding signal intensity: 1
[30]
  SPOT peptide array binding signal intensity: 159
